Here are results for 99 variants from a collection of fitness landscapes (doi:10.1016/j.celrep.2020.107928).

In all, about 81,000 sequences were measured (“one-hybrid fitness for binding parS DNA”: median about -0.17, highest 2% from about 0.51 on). The sample as a whole holds a higher share of the highest values than the screen did.

B1: Caulobacter ParB omega fusion; a variant is named by its letters at X, in order, B8GW30 (parent)
chain: MESVVVGEPGMSEGRRGLGRGLSALLGEVDAAPAQAPGEQLGGSREAPIEILQRNPDQPRRTFREEDLEDLSNSIREKGVLQPILVRPSPDTAGEYQIVAGERAWRAAQRAGLKTVPIMVRELDDLAVLEIGIIENVQRADLNVLEEALSYKVLMEKFERTQENIAQTIGKSXSHVANXMRLLXLPDEVQSYLVSGELTAXHARAIAAAADPVALAKQIIEGGLSVRETEALARKAPNLSAGKSKGGRPPRVKDTDTQALESDLSSVLGLDVSIDHRGSTGTLTITYATLEQLDDLCNRLTRGI

Variants of B1 are the subject of this assay. Nature of the assay: one-hybrid fitness for binding parS DNA (scaled: cognate 1, non-cognate 0); higher = stronger binding. The note with it: with parS DNA site. The essentials:
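In E. coli USO, a HIS3 reporter with its site placed 19 bp from the promoter was used to select Caulobacter ParB variants randomised at four specificity codons. Growth lasted 48 hours at 37°C on histidine-free M9 containing 0.1 mM IPTG and 5 mM 3-AT. Fitness was taken as the log change in variant-to-wild-type read ratio from Illumina sequencing of pre- and post-selection plasmids, rescaled between the non-cognate and cognate sites.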
HISY: the “one-hybrid fitness for binding parS DNA” value was no more than 0.2. For the variant PLCG, the “one-hybrid fitness for binding parS DNA” value is no more than 0.2.

For KSHC, the “one-hybrid fitness for binding parS DNA” value is no more than 0.2. Take TRTL: the “one-hybrid fitness for binding parS DNA” value was no more than 0.2. The value for QHPL was no more than 0.2. As for TQMA, the figure is no more than 0.2; as for LYGV, no more than 0.2; as for STLG, no more than 0.2. The value for RMFM was 0.369. In the case of RMAT, the “one-hybrid fitness for binding parS DNA” value was 0.913. Consider RMFF, for which the “one-hybrid fitness for binding parS DNA” value amounted to 0.206. Take RMFT: the “one-hybrid fitness for binding parS DNA” value was 0.882. The value for RMAY was 0.436; that for RMAQ was no more than 0.2. The value for VYHP was no more than 0.2; that for HINR was no more than 0.2; that for PLDY was no more than 0.2. As for PNDH, the figure is no more than 0.2; as for RVKP, no more than 0.2; as for RVVD, no more than 0.2. For the variant RVVN, the “one-hybrid fitness for binding parS DNA” value was determined as 0.41. The value for RVKH was no more than 0.2. The value for RVKS was 0.831; that for RVVS was 1.03. The value for EWSG was no more than 0.2; that for QKNH was no more than 0.2. As for APDA, the “one-hybrid fitness for binding parS DNA” value is no more than 0.2. As for RWGA, the figure is 0.386; as for DTGA, no more than 0.2; as for RCGA, 0.653. As for RMGA, the figure is 0.573. As for DMGA, the figure is no more than 0.2; as for DFGA, no more than 0.2.

Regarding RPGA, the “one-hybrid fitness for binding parS DNA” value was no more than 0.2. With ETGA, the “one-hybrid fitness for binding parS DNA” value was no more than 0.2. Regarding RFGA, the “one-hybrid fitness for binding parS DNA” value worked out at 0.531.

With RTGA, the “one-hybrid fitness for binding parS DNA” value came out at 0.679. The value for PFGA was no more than 0.2. The value for NTKT was no more than 0.2. As for QYPA, the figure is no more than 0.2; as for WNKI, no more than 0.2; as for DAGA, no more than 0.2.

On to RAGA, for which the “one-hybrid fitness for binding parS DNA” value was found to be 0.595. As for RLGA, the figure is 0.617; as for DLGA, no more than 0.2. As for RHGA, the figure is 0.546; as for NLGA, no more than 0.2. RNGA: the “one-hybrid fitness for binding parS DNA” value came out at 0.496. Take RSGA: the “one-hybrid fitness for binding parS DNA” value stood at 0.597.

In the case of REGA, the “one-hybrid fitness for binding parS DNA” value was no more than 0.2. As for VGER, the figure is no more than 0.2; as for ETLC, no more than 0.2; as for ETVR, no more than 0.2. As for LAFP, the figure is no more than 0.2; as for GGRS, no more than 0.2.

For KQSE, the “one-hybrid fitness for binding parS DNA” value was no more than 0.2. The value for PDSM was no more than 0.2; that for LRGD was no more than 0.2.

Regarding RDEC, the “one-hybrid fitness for binding parS DNA” value is no more than 0.2. The value for RKEC was 0.893; that for RMEC was 0.878.

Regarding RKEQ, the “one-hybrid fitness for binding parS DNA” value is no more than 0.2. With RLEC, the “one-hybrid fitness for binding parS DNA” value amounted to 0.947. The value for RLER was no more than 0.2; that for RMEH was no more than 0.2; that for RCEC was 0.866. As for RLEI, the figure is no more than 0.2.

Take RKEI: the “one-hybrid fitness for binding parS DNA” value is no more than 0.2. Regarding RPEC, the “one-hybrid fitness for binding parS DNA” value is no more than 0.2. The value for RMEN was 0.369; that for LRQY was no more than 0.2; that for VQGR was no more than 0.2. As for HFMV, the figure is no more than 0.2; as for TEEC, no more than 0.2; as for FLDS, no more than 0.2. The value for HFDS was no more than 0.2; that for QTWK was no more than 0.2; that for CLLK was no more than 0.2.

For the variant TGRC, the “one-hybrid fitness for binding parS DNA” value is no more than 0.2.

In the case of RHEF, the “one-hybrid fitness for binding parS DNA” value is no more than 0.2. The value for RIEY was 0.338; that for RHEC was 0.851; that for RAEM was 0.246. The value for RREC was 0.731; that for RAEC was 0.807. As to RIEC, the “one-hybrid fitness for binding parS DNA” value turned out to be 0.791.

Consider RHEQ, for which the “one-hybrid fitness for binding parS DNA” value was found to be 0.223. The value for RREH was no more than 0.2; that for RAER was no more than 0.2; that for RREP was no more than 0.2.

RIER: the “one-hybrid fitness for binding parS DNA” value is no more than 0.2. The value for GGWR was no more than 0.2; that for ITFG was no more than 0.2; that for ITHW was no more than 0.2.

Take KYTR: the “one-hybrid fitness for binding parS DNA” value was no more than 0.2. QQLK: the “one-hybrid fitness for binding parS DNA” value was no more than 0.2. As for YTGV, the figure is no more than 0.2; as for RTEY, 0.414; as for NFEC, no more than 0.2.
